Results on 14 compounds are retold here after PubChem BioAssay.

Each structure is given as a SMILES string. Active and inactive are the calls of the source. Unless noted, no rule for the calls is given here.

In assay [1] the test system is Wnt5a (protein binding on small-molecule microarray). The assay is described as follows: small molecules binding Wnt5a protein – biophysical, small-molecule microarray, 635/667 nm fluorescence, primary screen (AID 1142).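 Also: fluorescence read at 667 nm with signal to noise per printed feature.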 To be noted: 635 nm fluorescence, higher = more signal.
Assay [2] in a line: ATP-based viability of Huh7 replicon cells – cell-based, CellTiter-Glo luminescence, basal, 48 h, cytotoxicity control for HCV replication inhibitor project, primary screen (AID 1143).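 Also: Huh7 hepatoma cells carrying a hepatitis C replication reporter with no stimulus; test concentration not given here.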 Particulars: higher = more signal, called active from +8 up or from −8 down. On the technique in general: In antiviral work, replicon cells carry a viral genome segment that copies itself.
A short description of assay [3]: Pseudomonas biofilm growth suppression – PAO1 strain, BacTiter-Glo luminescence, LB-PBS, primary screen (AID 1144). Particulars: P. aeruginosa PAO1 biofilm, 12 h, higher = more signal.
Assay [4] is described as follows: basal CRE-LacZ reporter activity in PC12 – cell-based, unstimulated, primary screen (AID 1145). Particulars: no forskolin, luminescence, 4.5 h, higher = more signal, called active from +8 up or from −8 down.
Assay [5] in a line: forskolin-driven CRE-LacZ activity in PC12 – cell-based, CRE-LacZ reporter, forskolin-stimulated, primary screen (AID 1146).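 Also: PC12 cells with 6xCRE LacZ reporter stimulated by forskolin 10 µM; beta-galactosidase reporter signal reflecting CREB driven transcription.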 Particulars: luminescence, 4.5 h, higher = more signal, called active from +8 up or from −8 down.
Assay [6] has as its target Streptavidin (Streptomyces avidinii) (UniProt P22629). The assay is described as follows: compounds binding control protein streptavidin – biophysical, small-molecule microarray, 635/667 nm fluorescence, artefact control for SMM compound annotation, primary screen (AID 1147).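 Also: signal reflects streptavidin binding to arrayed compounds as a control protein.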 To be noted: higher = more signal.
Assay [7] in a line: probe aInhba binding on compound microarray – biochemical, small-molecule microarray, 635/667 nm fluorescence, primary screen (AID 1148).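 Also: score merges 667nm spot fluorescence with signal-to-noise for antibody binding to printed compounds.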 To be noted: higher = more signal.
The target in assay [8] is Torsin-1A (Homo sapiens) (UniProt O14656). Nature of the assay: TOR1A wild-type binding on microarray – cell lysate, small-molecule microarray, lysate, 635/667 nm, primary screen (AID 1149). Particulars: COS7 hTOR1A-WT lysate, 635 nm fluorescence, higher = more signal.
Torsin-1A (Homo sapiens), sequence (O14656 whole entry, looked up): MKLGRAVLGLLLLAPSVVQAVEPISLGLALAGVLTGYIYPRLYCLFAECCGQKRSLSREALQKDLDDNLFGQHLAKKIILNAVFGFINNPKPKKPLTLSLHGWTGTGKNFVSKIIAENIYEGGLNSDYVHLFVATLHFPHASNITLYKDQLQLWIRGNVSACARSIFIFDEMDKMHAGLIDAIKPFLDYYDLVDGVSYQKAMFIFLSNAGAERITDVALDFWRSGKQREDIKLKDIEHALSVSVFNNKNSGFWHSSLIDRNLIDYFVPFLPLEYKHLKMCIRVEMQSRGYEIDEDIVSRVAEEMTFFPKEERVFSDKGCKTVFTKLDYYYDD
The target is the same in assay [9]. The assay is described as follows: torsin A mutant lysate binding on microarrays – cell lysate, small-molecule microarray, COS7 lysate, 635/667 nm fluorescence, primary screen (AID 1150).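 Also: score pools 667 nm emission and signal to noise measuring lysate protein binding.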 To be noted: COS7 hTOR1A mutant lysate, 635 nm fluorescence, higher = more signal.
Assay [10] concerns Sonic hedgehog protein (Shh). Nature of the assay: Sonic hedgehog microarray binding compounds – biochemical, small-molecule microarray, 635/667 nm fluorescence, primary screen (AID 1151).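 Also: Shh protein binding to compounds spotted on small-molecule microarray slides; score combines spot fluorescence intensity with signal-to-noise across triplicate slides.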 Particulars: 635 nm fluorescence, higher = more signal.

Streptavidin (Streptomyces avidinii), sequence (P22629 whole entry, looked up): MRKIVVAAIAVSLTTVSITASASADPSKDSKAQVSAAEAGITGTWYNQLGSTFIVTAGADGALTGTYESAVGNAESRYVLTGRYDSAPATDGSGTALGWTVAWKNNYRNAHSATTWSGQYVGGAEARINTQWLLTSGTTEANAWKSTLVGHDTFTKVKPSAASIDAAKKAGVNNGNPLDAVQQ

Take `COc1cc2c(cc1OC)CN(C(=O)[C@@H]1[C@H]3C(=O)O[C@H](c4ccccc4)[C@H](c4ccccc4)N3[C@H](c3ccc(OCCO)cc3)[C@@]13C(=O)Nc1ccccc13)CC2`: the composite z-score in [1] was determined as 0.758; in assay [6] it was 0.607; in [7], 0.188; in the assay with Torsin-1A (Homo sapiens) [8], 1.06; with Torsin-1A (Homo sapiens) [9], 0.858; in assay [10], 1.93. Further, the z-score is -1.06 (inactive) in assay [2], -1.46 (inactive) in assay [3], 0.829 (inactive) in assay [4] and -0.437 (inactive) in assay [5].
For the compound `COc1cccc(/C=C/C=O)c1`, the composite z-score in assay [1] was 0.279; in assay [6] it was -0.283; in [7], 0.156; with Torsin-1A (Homo sapiens) [8], 0.582; with Torsin-1A (Homo sapiens) [9] it was 0.351; in assay [10], 0.0757. In addition, the z-score in assay [2] was -0.0204 (inactive); in assay [3], -0.301 (inactive); in [4] it was 0.0026 (inactive); in [5] it was 0.599 (inactive).
`C=CCC(OC(C)=O)[C@@H]1[C@@H](N(Cc2cc3ccccc3o2)C(=O)c2ccc(C)cc2)c2cc(OCCCO)ccc2N1C(=O)Cc1ccc(OC)cc1` (stereo not given in full): the composite z-score in assay [1] is 0.525; in [6], 1.57; in assay [7], -0.0044; with Torsin-1A (Homo sapiens) [8], -0.28; with Torsin-1A (Homo sapiens) [9] it was 0.0194; in [10], 0.809. The z-score in [2] is -0.102 (inactive); in assay [3], -0.491 (inactive); in assay [4], 0.558 (inactive); in [5], -0.409 (inactive).
Take `COc1ccc(C#Cc2ccc3c(c2)[C@]2(C(=O)N3)[C@H](c3ccc(O)cc3)N3[C@H](c4ccccc4)[C@H](c4ccccc4)OC(=O)[C@H]3[C@@H]2C(=O)O)cc1`: the composite z-score in assay [1] was 0.136; in [6], 0.942; in assay [7] it was 0.11; with Torsin-1A (Homo sapiens) [8] it was 0.0897; in the assay with Torsin-1A (Homo sapiens) [9] it was 0.721; in [10], 0.248. Moreover, the z-score in assay [2] is -4.66 (inactive); in [3], -1.04 (inactive); in assay [4] it was 0.478 (inactive); in assay [5], -0.478 (inactive).
On to `O=C1O[C@H](c2ccccc2)[C@H](c2ccccc2)N2[C@H]1[C@@H](C(=O)Nc1nc3ccccc3s1)[C@]1(C(=O)Nc3ccc(C#CC4(O)CCCCCC4)cc31)[C@H]2c1ccccc1OCCO`, for which the composite z-score in assay [1] came out at 0.731; in assay [6], 0.612; in assay [7], 0.27; in the assay with Torsin-1A (Homo sapiens) [8], 0.602; in the assay with Torsin-1A (Homo sapiens) [9], 0.597; in [10], 1.32. The z-score was -4.43 (inactive) in assay [2], 0.0608 (inactive) in [3], 0.346 (inactive) in [4] and 0.0053 (inactive) in assay [5].
In the case of `O=C(NCc1ccccc1)[C@@H]1c2ccccc2C(=O)N(Cc2ccccc2C(F)(F)F)[C@H]1c1ccc(CO)cc1`, the composite z-score in assay [1] is -0.405; in [6], -0.752; in assay [7] it was -0.201; with Torsin-1A (Homo sapiens) [8], -1.55; with Torsin-1A (Homo sapiens) [9], 0.0481; in assay [10], -0.687. Moreover, the z-score in assay [2] was -1.55 (inactive); in [3], 0.714 (inactive); in assay [4], 0.324 (inactive); in assay [5] it was -0.0897 (inactive).
Regarding `CCOC(=O)C1=CC[C@@H](c2ccc(OCc3ccccc3)c(OC)c2)N(S(=O)(=O)c2ccc(C)cc2)[C@H]1c1ccc(SC)cc1`, the composite z-score in assay [1] was 0.683; in assay [6], 1.42; in assay [7], 0.113; with Torsin-1A (Homo sapiens) [8], 1.28; in the assay with Torsin-1A (Homo sapiens) [9] it was 1.4; in assay [10], 0.249. Moreover, the z-score in assay [2] was -1.51 (inactive); in [3], 0.765 (inactive); in assay [4], 0.967 (inactive); in assay [5], 0.137 (inactive).
In the case of `COC(=O)[C@@]1(Cc2ccccc2N=[N+]=[N-])N=C(c2ccc(OCCCO)cc2)O[C@H]1c1ccccc1N=[N+]=[N-]`, the composite z-score was 0.323 in assay [1]; 0.169 in assay [6]; 0.221 in assay [7]; -0.266 with Torsin-1A (Homo sapiens) [8]; 0.0067 with Torsin-1A (Homo sapiens) [9]; 0.58 in assay [10]. Moreover, the z-score in assay [2] was -5.44 (inactive); in assay [3] it was -0.455 (inactive); in [4], 1.53 (inactive); in assay [5], 0.237 (inactive).
Regarding `O=C1C=C(c2ccccc2)C(=O)c2ccc([C@H]3Oc4ccccc4S(=O)(=O)N4CCC[C@@H]34)cc21`, the composite z-score in assay [1] is 0.34; in assay [6], -0.309; in assay [7], -0.258; with Torsin-1A (Homo sapiens) [8], 0.0359; in the assay with Torsin-1A (Homo sapiens) [9], 1.97; in [10] it was 0.222. In addition, the z-score in assay [2] was -6.42 (inactive); in [3] it was 0.016 (inactive); in assay [4] it was 9.47 (active); in assay [5], 33 (active).
As for `COC(=O)[C@@]1(Cc2ccc(OC)cc2)[C@@H]2C(=CC(=O)[C@H]2CC(=O)C(=O)N(C)C)CN1C(=O)c1ccccc1`, the composite z-score in assay [1] is 0.956; in [6], 1.23; in [7] it was 1.04; with Torsin-1A (Homo sapiens) [8], 0.0826; with Torsin-1A (Homo sapiens) [9], 0.387; in assay [10], -0.671. Besides, the z-score in assay [2] is -3.7 (inactive); in [3], -0.946 (inactive); in assay [4] it was 0.0109 (inactive); in assay [5], 0.0777 (inactive).
`CC(C)C[C@@H]1NC(=O)[C@@H]2C[C@H](C(=O)NCCCCCN)[C@H](c3ccc(O)cc3)N2C1=O`: the composite z-score in assay [1] was 0.329; in assay [6], 1.01; in [7], -0.171; with Torsin-1A (Homo sapiens) [8], 0.457; in the assay with Torsin-1A (Homo sapiens) [9], 0.465; in [10] it was 2.04. The z-score is -0.079 (inactive) in [2], -0.422 (inactive) in [3], 0.411 (inactive) in [4] and 0.437 (inactive) in [5].
Consider `CN(C)CCCNC(=O)[C@@]1(C)c2ccccc2C(=O)N(Cc2ccccc2)[C@H]1c1ccc(CO)cc1`, for which the composite z-score was 0.0404 in assay [1]; -0.324 in assay [6]; -0.176 in [7]; -0.334 with Torsin-1A (Homo sapiens) [8]; -0.365 with Torsin-1A (Homo sapiens) [9]; 0.498 in [10]. The z-score is -1.97 (inactive) in assay [2], 0.329 (inactive) in [3], 0.389 (inactive) in [4] and 0.261 (inactive) in assay [5].
For `COCC1=C2[C@@H](CCc3ccccc3)OB(O)C[C@@H]2[C@@H]2C(=O)C=CC(=O)[C@@H]2C1`, the composite z-score in assay [1] turned out to be 0.0021; in assay [6], 0.55; in assay [7], 0.0212; with Torsin-1A (Homo sapiens) [8] it was 0.246; with Torsin-1A (Homo sapiens) [9] it was 0.292; in [10], 0.963. For the same compound, the z-score is -1.9 (inactive) in assay [2], 0.353 (inactive) in assay [3], 19.2 (active) in assay [4] and 22.8 (active) in assay [5].
On to `COc1cc2c(cc1O)C(C)N(Cc1ccc([N+](=O)[O-])o1)CC2` (stereo not given), for which the composite z-score stood at 0.322 in [1]; 0.97 in assay [6]; 0.303 in [7]; 0.682 with Torsin-1A (Homo sapiens) [8]; 0.897 in the assay with Torsin-1A (Homo sapiens) [9]; 0.0196 in assay [10]. For the same compound, the z-score is 0.143 (inactive) in assay [2], -0.158 (inactive) in [3], -0.258 (inactive) in assay [4] and 1.6 (inactive) in assay [5].
